# BRCT PPI green = qHTS Assay for Inhibitors of BRCT-Phosphoprotein Interaction (Green Fluorophore) | Breast cancer type 1 susceptibility protein (Homo sapiens), P38398 | BRCA1 BRCT-phosphopeptide binding, green fluorescence polarization | Potency, µM (doses to about 76.9 µM), for the others: top-dose activity change, negative = inhibition, most hits filed as inhibitors | 75,000 compounds, 0.05% hits | AID 875, 2007;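 further: potency means the concentration at half of the fitted maximal effect; plate controls were peptide without protein for full effect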
# Target sequence (P38398 whole entry, looked up): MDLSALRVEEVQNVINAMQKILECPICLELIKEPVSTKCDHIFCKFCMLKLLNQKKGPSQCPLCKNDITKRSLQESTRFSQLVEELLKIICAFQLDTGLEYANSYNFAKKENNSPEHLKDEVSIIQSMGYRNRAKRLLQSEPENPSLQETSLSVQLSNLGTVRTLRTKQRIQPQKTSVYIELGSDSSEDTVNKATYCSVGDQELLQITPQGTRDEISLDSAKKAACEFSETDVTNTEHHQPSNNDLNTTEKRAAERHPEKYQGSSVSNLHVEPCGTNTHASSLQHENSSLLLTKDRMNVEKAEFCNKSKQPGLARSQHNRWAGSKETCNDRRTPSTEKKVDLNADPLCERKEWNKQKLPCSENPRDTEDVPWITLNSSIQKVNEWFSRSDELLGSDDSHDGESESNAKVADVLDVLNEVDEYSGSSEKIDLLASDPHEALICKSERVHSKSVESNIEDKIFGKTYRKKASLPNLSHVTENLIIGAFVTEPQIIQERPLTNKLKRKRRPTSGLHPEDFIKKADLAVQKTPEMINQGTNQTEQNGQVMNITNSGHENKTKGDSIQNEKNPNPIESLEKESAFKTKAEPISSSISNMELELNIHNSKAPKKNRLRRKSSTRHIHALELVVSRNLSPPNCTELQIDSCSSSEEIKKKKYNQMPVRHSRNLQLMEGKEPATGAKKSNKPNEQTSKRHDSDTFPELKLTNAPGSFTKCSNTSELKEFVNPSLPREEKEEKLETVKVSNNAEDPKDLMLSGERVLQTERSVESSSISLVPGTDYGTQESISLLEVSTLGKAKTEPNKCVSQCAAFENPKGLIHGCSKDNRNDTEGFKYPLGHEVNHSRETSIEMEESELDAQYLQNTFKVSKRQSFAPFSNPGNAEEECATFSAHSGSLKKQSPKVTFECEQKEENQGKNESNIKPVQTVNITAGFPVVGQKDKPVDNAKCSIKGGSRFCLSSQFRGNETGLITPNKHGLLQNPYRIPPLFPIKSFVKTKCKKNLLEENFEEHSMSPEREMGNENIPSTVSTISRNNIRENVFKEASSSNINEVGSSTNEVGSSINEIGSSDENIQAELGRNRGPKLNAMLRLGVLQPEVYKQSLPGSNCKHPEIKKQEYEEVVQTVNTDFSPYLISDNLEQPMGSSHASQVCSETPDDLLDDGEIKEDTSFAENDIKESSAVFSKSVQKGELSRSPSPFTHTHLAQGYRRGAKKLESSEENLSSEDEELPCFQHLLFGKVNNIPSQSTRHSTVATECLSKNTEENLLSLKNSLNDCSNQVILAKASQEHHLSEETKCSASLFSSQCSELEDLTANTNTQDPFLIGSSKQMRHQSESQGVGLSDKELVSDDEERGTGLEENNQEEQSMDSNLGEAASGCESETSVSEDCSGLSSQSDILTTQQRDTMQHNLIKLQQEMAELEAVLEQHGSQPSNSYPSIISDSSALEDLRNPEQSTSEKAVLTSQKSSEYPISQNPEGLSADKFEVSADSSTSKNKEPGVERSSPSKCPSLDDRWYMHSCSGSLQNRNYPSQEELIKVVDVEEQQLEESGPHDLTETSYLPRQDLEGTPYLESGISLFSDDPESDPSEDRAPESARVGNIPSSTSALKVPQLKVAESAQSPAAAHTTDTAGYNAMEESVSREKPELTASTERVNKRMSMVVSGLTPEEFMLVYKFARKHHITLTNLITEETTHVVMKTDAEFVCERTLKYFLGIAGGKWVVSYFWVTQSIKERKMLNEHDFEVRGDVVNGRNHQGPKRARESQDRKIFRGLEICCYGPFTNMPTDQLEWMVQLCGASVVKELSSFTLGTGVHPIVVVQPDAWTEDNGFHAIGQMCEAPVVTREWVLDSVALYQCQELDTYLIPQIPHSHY
#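 Compounds were incubated for 12 min at room temperature with a complex of 100 nM fluorescein-tagged pBACH1 decapeptide and 250 nM His-tagged BRCT protein. Buffer was phosphate pH 7.3 with EDTA, DTT and Tween 20. Disruption of binding lowers the polarization signal.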
# ALOX15 inhib = qHTS Assay for Inhibitors of 15-hLO (15-human lipoxygenase). Polyunsaturated fatty acid lipoxygenase ALOX15 (Homo sapiens), P16050. purified 15hLO-1, xylenol orange hydroperoxide absorbance. Potency, µM (titrated, usually from 57.1 µM), for the others: top-dose activity change, negative = inhibition, usual class: inhibitors. 74,000 compounds, 1.4% hits. AID 887, 2007; further: potency means the concentration at half of the fitted maximal effect; on the % scale 0 is the no-effect control and ±100 the full control effect; nearly all actives have a fitted effect of over 55% in size
#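 Inhibition is scored from a chromogenic endpoint. After 15 min enzyme-compound contact, arachidonic acid (50 uM final) reacts 6 min with 40 nM 15hLO-1 at room temperature, then Fe-XO reagent is added for 30 min and absorbance ratio recorded.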
# Tau filament bind = qHTS Assay for Tau Filament Binding | AID 596, 2007 | recombinant tau filaments, thioflavin S fluorescence, 15 h; filaments grown with octadecylsulfate alongside compound | Microtubule-associated protein tau (Homo sapiens), P10636 | Potency, µM (series often up to 57.1 µM), for inactives: at the highest dose activity change, negative = inhibition | 71,000 compounds, 2% hits;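 further: potency means the concentration at half of the fitted maximal effect; on the % scale 0 is the no-effect control and ±100 the full control effect; actives lower thioflavin S fluorescence by blocking filaments or displacing dye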
#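 Tau 2 uM in ThS buffer dispensed; compound added; 60 uM ODS added (finals 1 uM tau, 30 uM ODS); 15 h 37 C; fluor ex450/em510.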
# BRCT inh red = qHTS Assay for Inhibitors of BRCT-Phosphoprotein Interaction (Red Fluorophore); 75,000 compounds, 0.03% hits; Potency, µM (highest dose often 76.9 µM), without a hit: at the highest dose activity change, negative = inhibition, usual class: inhibitors; BRCT-phosphopeptide binding, red fluorescence polarization; Breast cancer type 1 susceptibility protein (Homo sapiens), P38398; AID 892, 2007; further: on the % scale 0 is the no-effect control and ±100 the full control effect
#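 Rhodamine-labelled pBACH1 10-mer (100 nM) bound to BRCT domain (100 nM) at pH 7.3; compounds incubated 12 min room temperature, polarization read. Free peptide defines full inhibition; unlabelled decapeptide titrated as control.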
# Pol III holo inh = qHTS Assay for Inhibitors of DNA Polymerase III Holoenzyme System; reconstituted DNA polymerase III holoenzyme replication, biochemical; Potency, µM (doses to about 57.1 µM), for the others: at the highest dose activity change, negative = inhibition; 71,000 compounds, 0.25% hits; further: potency means the concentration at half of the fitted maximal effect; on the % scale 0 is the no-effect control and ±100 the full control effect
#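 Reconstituted *E. coli* holoenzyme (0.35 nM Pol III, 1 nM beta, 154 nM SSB, 2 nM primase) was preincubated with compound for 15 min at RT. Synthesis on 1.4 nM ssM13Gori ran 35 min, then was stopped with PicoGreen/EDTA and read as dsDNA fluorescence.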
# TsaE inh = qHTS Assay for Inhibitors of YjeE | Potency, µM | purified YjeE enzyme, qHTS inhibition assay | tRNA threonylcarbamoyladenosine biosynthesis protein TsaE (Escherichia coli (strain … | 71,000 compounds, 0.05% hits
#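 Purified YjeE (10 uM) with BODIPY Texas Red-labeled ADP probe (2 uM); compounds pin-transferred, 15 min at room temperature. Binding inhibition read as decreased fluorescence polarization; ADP titration as control.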
# * hit, by the source's call; i = inactive; ? = inconclusive; / = no result shown; [ ] = another dose, or the depositor's remark. Only some compounds are listed: those with a hit (about 3.1% of all), similar ones and a draw of the others. The call rests on the fitted dose curve; in most records, active means well fitted curve in the direction sought with a large enough effect; inconclusive means small, poorly fitted or top-dose-only effect, or another doubt; inactive means no such curve, though single readings can be large; an effect the other way counts as inactive or inconclusive.
SMILES,BRCT PPI green,ALOX15 inhib,Tau filament bind,BRCT inh red,Pol III holo inh,TsaE inh
CN1CCN(c2ncc3nc(-c4cc(F)cc(F)c4)c(=O)n(Cc4cccs4)c3n2)CC1,-1%,2%,3.2µM*,0%,-13%,i
O=c1ccc2cc3c([nH]c4ccc(Br)cc43)oc-2c1O,-1%,25µM*,13µM*,-2%,-9%,i
Oc1ccc(/C=C/c2cc(O)cc(O)c2)cc1,0%,-18%[25.6 µM],2%,2%,-8%,i
CCCCSc1nnc(-c2ccccc2N)c(=O)[nH]1,1%,-4%,/,1%,/,/
COc1ccc(OC)c(NC(=O)C2CCCN(S(=O)(=O)c3c(C)noc3C)C2)c1 (stereo not drawn),-1%,-5%,25µM*,0%,0%,i
CS(=O)(=O)N1CCC2(CCCN(c3ccncc3)C2)CC1,-4%,0%,-5%,-3%,-6%,i
Cc1cc(S(=O)(=O)Nc2ccccc2C(=O)O)ccc1F,-2%,-1%,/,-1%,/,/
O=C(O)[C@H]1C[C@@H](CP(=O)(O)O)CCN1,-2%,?,-14%,-8%,-6%,i
COc1ccc([C@@H]2[C@H]3CN(C(C)=O)CC=C3C(C#N)=C(N)C2(C#N)C#N)c2ccccc12,5%,13µM*,15%,1%,-6%,?
CCOC(=O)c1cc(-c2ccco2)nc2c1c(C)nn2CCC#N,1%,?,16µM*,0%,3%,i
COc1ccccc1N1CCN(C/C(C)=C/c2ccccc2)CC1,0%,-11%[11.4 µM],3%[11.4 µM],1%,-1%[11.4 µM],i
CCOc1ccc(S(=O)(=O)N2CCc3ccccc3C2)cc1,0%,-10%,2%,-2%,3%,i
CCN1C(=O)c2cccc3c(NS(=O)(=O)c4ccc(NC(C)=O)cc4)ccc1c23,6%,-13%,-27%,0%,3%,i
COC(=O)[C@]1(C)CCC[C@]2(C)c3ccc(C(C)C)cc3C(=O)CC12 (stereo partly drawn),-3%,?,/,2%,/,/
Cc1ccc(C)c2[nH]c(=O)c(CN(Cc3ccc4c(c3)OCO4)Cc3nnnn3Cc3ccco3)cc12,2%,25µM*,14%,-7%,-22%,i
COc1cccc(-c2nc(NC3CC3)c3ccccc3n2)c1,-4%,25µM*,56%,-2%,-6%,i
O=C(c1cccc(F)c1)N1CCC[C@@]2(CCN(C(c3ccccc3)c3ccccc3)C2)C1,6%,-20%,7%,0%,-6%,i
COC(=O)C/C=C\[C@@H](C)[C@@H](/C=N\O[C@@H](C)c1cc(-c2c(C)cc(C)cc2C)no1)NS(=O)(=O)c1ccc(C)cc1,1%[15.4 µM],-7%[11.4 µM],/,1%[15.4 µM],/,/
C=C1C(=O)O[C@H]2C[C@@]3(C)CCCC(=C)[C@@H]3C[C@H]12,/,/,-10%,/,-1%,i
COc1ccc2[nH]cc(CCNc3cc(-c4ccccc4C(F)(F)F)ncn3)c2c1,-1%,16µM*,-10%,-1%,-4%,i
N#CC1=C(N)Oc2n[nH]c(-c3cccs3)c2C1c1ccoc1 (stereo not drawn),1%,10µM*,12%,-4%,-15%,i
